An excerpt weighted towards active compounds, which were near 7.5% of everything screened.
TSHR antag: antagonists of human thyroid stimulating hormone receptor | 330,000 compounds, 0.2% hits | activity change, negative = inhibition, % at 11.5 µM | TSHR-expressing cells, TSH-stimulated cAMP HTRF, 2 h; stronger effect = lower value | P16473;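 active = activity change below a set negative limit, meaning inhibition stronger than a set level, cut at about -70% in these data; inconclusive = activity change between two set negative limits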
Target sequence (P16473 whole entry, looked up): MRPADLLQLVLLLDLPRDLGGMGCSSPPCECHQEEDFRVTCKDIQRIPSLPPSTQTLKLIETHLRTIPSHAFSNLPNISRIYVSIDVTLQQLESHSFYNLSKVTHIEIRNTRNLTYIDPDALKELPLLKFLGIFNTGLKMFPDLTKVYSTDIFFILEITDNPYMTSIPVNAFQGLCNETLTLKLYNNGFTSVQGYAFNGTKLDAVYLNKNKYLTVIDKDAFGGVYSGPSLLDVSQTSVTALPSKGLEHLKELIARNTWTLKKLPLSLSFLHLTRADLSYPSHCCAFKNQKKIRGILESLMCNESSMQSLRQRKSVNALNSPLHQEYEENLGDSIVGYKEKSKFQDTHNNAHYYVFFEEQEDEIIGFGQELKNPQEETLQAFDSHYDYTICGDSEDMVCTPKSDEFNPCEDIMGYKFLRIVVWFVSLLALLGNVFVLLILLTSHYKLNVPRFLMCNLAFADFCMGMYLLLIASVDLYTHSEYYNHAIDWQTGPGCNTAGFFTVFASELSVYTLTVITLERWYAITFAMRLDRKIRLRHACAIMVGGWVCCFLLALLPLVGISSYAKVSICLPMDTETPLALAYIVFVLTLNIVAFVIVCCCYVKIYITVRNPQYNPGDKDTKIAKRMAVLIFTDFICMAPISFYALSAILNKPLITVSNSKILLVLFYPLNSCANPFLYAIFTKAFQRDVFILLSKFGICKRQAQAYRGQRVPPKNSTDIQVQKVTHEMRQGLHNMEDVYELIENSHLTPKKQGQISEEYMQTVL
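Competitive HTRF cAMP read-out (cryptate anti-cAMP antibody, cAMP-d2; 30 min, room temperature) in freshly harvested TSHR cells. Compounds added before TSH at EC80 (4nM final), followed by 2 hours' incubation at 37 deg C.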
Gal4-VP16 FLuc: counter-screen for ROR gamma inhibitors: Gal4-VP16 reporter. AID 2546. Drosophila S2 Gal4-VP16 UAS-luciferase, luminescence, 20 h. Potency, µM (highest dose often 53.6 µM), for inactives: at the highest dose activity, negative = inhibition, hits mostly inhibitors. 310,000 compounds, 3.5% hits;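 note: Gal4-VP16 expression switched on by copper sulfate through the metallothionein promoter; potency is the fitted concentration of half-maximal effect; nearly all actives have a fitted effect of over 50% in size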
ELG1 repair inh: ELG1-dependent DNA repair inhibition. HEK293T ELG1-luciferase reporter, luminescence, 16 h; DNA damage induced by 5-fluorouridine. Potency, µM (doses to about 46.1 µM), for inactives: at the highest dose activity change, negative = inhibition, hits mostly inhibitors. 330,000 compounds, 2.3% hits. AID 504467; note: potency is the fitted concentration of half-maximal effect; nearly all actives have a fitted effect of over 55% in size
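In this reporter screen, reduction of luminescence relative to DMSO vehicle indicated activity. Compounds and 5-fluorouridine were added together to 2,000 cells per well, incubated for 16 hr at 37 °C, then developed with ONE-Glo.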
RORgamma inh: ROR gamma (mouse) transcription inhibition; Drosophila S2 Gal4-RORgamma UAS-luciferase reporter, 20 h; Potency, µM (titrated, usually from 53.6 µM), for the others: at the highest dose activity change, negative = inhibition, most hits filed as inhibitors; P51450; 310,000 compounds, 5.4% hits; AID 2551; note: potency is the fitted concentration of half-maximal effect; nearly all actives have a fitted effect of over 60% in size
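ROR gamma transcriptional activity was tracked as Gal4-UAS luciferase output in stably transfected Drosophila Schneider cells, with compound added 1 hr before 700 uM copper sulfate induction and a 20 hr ambient-temperature incubation.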
B2AR arrestin: recruits beta-arrestin to the human beta2-adrenergic receptor; P07550; beta-arrestin recruitment to beta2AR, cell-based reporter; Potency, µM (titrated, usually from 46.1 µM), inactives show top-dose activation, usual class: activators; 330,000 compounds, 0.02% hits;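 note: potency is the fitted concentration of half-maximal effect; 0% = DMSO controls and full agonism = EC100 isoproterenol or metaproterenol; nearly all actives have a fitted effect of over 65% in size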
Numbers without * were called inactive; ! = not active in a repeat; [ ] = remark or other dose. Unless noted, calls come from the whole dose curve; as a rule, active = well fitted curve in the direction sought with a large enough effect; inconclusive = small, poorly fitted or top-dose-only effect, or another doubt; inactive = no such curve, though single readings can be large; an effect the other way counts as inactive or inconclusive. Unless noted, % is set by controls: 0 for no effect and ±100 for the full control effect.

Results for Oc1ccc(/C=N/NP(=S)(c2ccccc2)c2ccccc2)c(O)c1O ?
TSHR antag: 11.3; Gal4-VP16 FLuc: -1.1%; ELG1 repair inh: -0.1%; RORgamma inh: -37.0%; B2AR arrestin: 0.3%

How did CCn1nc(-c2cccs2)nc2c(=O)n(C)c(=O)nc1-2 do in these assays?
TSHR antag: -28.6; Gal4-VP16 FLuc: 1.26µM*; ELG1 repair inh: inconclusive; RORgamma inh: 0.794µM*; B2AR arrestin: -0.4%

How did O=Cc1cn(Cc2ccccc2F)c2ccccc12 do in these assays?
TSHR antag: 4.9; Gal4-VP16 FLuc: -14.5%[10 µM]; ELG1 repair inh: inconclusive; RORgamma inh: 2µM*; B2AR arrestin: 0.2%

What do the screens show for `CCN1CC2(OC(=O)c3ccccc3NC(C)=O)CCC(OC)[C@]34C1[C@H](CC23)[C@@]1(O)C[C@H](OC)[C@H]2CC4C1(O)[C@H]2OC` (some centres not stated)?
Gal4-VP16 FLuc: -0.4%; RORgamma inh: 10.8%

What do the screens show for `CCC[CH2][Sn]([Cl])([Cl])[Cl]`?
Gal4-VP16 FLuc: -8.8%; RORgamma inh: -6.3%

What do the screens show for `COc1ccc(-n2c(/C=C/c3ccc(O)c(OC)c3)nc3ccccc3c2=O)cc1`?
TSHR antag: 50.5; Gal4-VP16 FLuc: 4.7%; ELG1 repair inh: inconclusive; RORgamma inh: 24.2%; B2AR arrestin: 0.4%

How did CN=C=O do in these assays?
Gal4-VP16 FLuc: -4.3%; RORgamma inh: 7.1%

How did CN1C2CCCC1CC(=O)C2 do in these assays?
Gal4-VP16 FLuc: 2.6%; RORgamma inh: 10.6%

How did O=C(O)c1cc(O)c(O)c(O)c1 do in these assays?
Gal4-VP16 FLuc: inconclusive; RORgamma inh: 10µM*!

How did N#CC(C#N)=NNc1ccc([N+](=O)[O-])cc1 do in these assays?
TSHR antag: -75.9*; Gal4-VP16 FLuc: inconclusive; ELG1 repair inh: -29.1%; RORgamma inh: inconclusive; B2AR arrestin: -0.1%

How did c1ccc(-c2ccc(C(c3ccccc3)n3ccnc3)cc2)cc1 (configuration not stated) do in these assays?
TSHR antag: 9.5; Gal4-VP16 FLuc: inconclusive; ELG1 repair inh: inconclusive; RORgamma inh: 10µM*!; B2AR arrestin: 3.2%

How did COC(=O)[C@@]1(Cc2ccccc2)[C@H]2c3cc(C(=O)N(C)C)n(C)c3C[C@H]2CN1C(=O)c1ccccc1 do in these assays?
Gal4-VP16 FLuc: -3.7%; RORgamma inh: -14.1%

How did CCOC(=O)c1ncc2[nH]c3ccc(OCc4ccccc4)cc3c2c1COC do in these assays?
Gal4-VP16 FLuc: 4.47µM*; RORgamma inh: -92.3%

How did CC(C)(C)NC(=S)/N=C(\N)N[N+](=O)[O-] do in these assays?
TSHR antag: -2.4; Gal4-VP16 FLuc: inconclusive; ELG1 repair inh: -0.9%; RORgamma inh: 10µM*; B2AR arrestin: 0.1%

Results for COC(=O)C(O)(c1ccc(NC(=S)NC(=O)c2ccc(Cl)cc2Cl)c(C)c1)C(F)(F)F (configuration not stated) ?
TSHR antag: -9.8; Gal4-VP16 FLuc: inconclusive; ELG1 repair inh: -24.4%; RORgamma inh: 8.91µM*; B2AR arrestin: 0.9%

How did C[CH2][Hg][S]c1ccccc1C(=O)O do in these assays?
Gal4-VP16 FLuc: 0.631µM*; RORgamma inh: 1.12µM*

How did Cl/C=C/CCl do in these assays?
Gal4-VP16 FLuc: -1.2%; RORgamma inh: -0.3%

What do the screens show for `O=c1[nH]c(=O)n(-c2cccc(Cl)c2)c(O)c1C=NCCCN1CCOCC1`?
TSHR antag: 0.4; Gal4-VP16 FLuc: -7.9%; ELG1 repair inh: inconclusive; RORgamma inh: -8.6%; B2AR arrestin: -1.2%

How did N#Cc1cccc(NC(=O)N2CC[C@@]3(CCCN(C(=O)Oc4ccccc4)C3)C2)c1 do in these assays?
Gal4-VP16 FLuc: -11.1%; RORgamma inh: -23.1%

Results for CC(C)[C@H](NC(=O)[C@H](CCC(=O)O)NC(=O)[C@H](Cc1ccccc1)NC(=O)[C@@H](C)NC(=O)[C@@H](N)Cc1ccc(O)cc1)C(=O)N[C@H](C(=O)NCC(N)=O)C(C)C ?
Gal4-VP16 FLuc: 5.2%; RORgamma inh: 1.3%

What do the screens show for `C=CC[C@H](CC(=O)N(CCO)Cc1ccccc1)C(=O)NC[C@H](OC(=O)[C@@H](CC=C)CC(=O)OC(C)(C)C)c1ccccc1`?
TSHR antag: -3.2; ELG1 repair inh: 20.6µM*; B2AR arrestin: 0.3%

What do the screens show for `S=C(S)N1CCCC1`?
TSHR antag: 10.1; Gal4-VP16 FLuc: 0.316µM*; ELG1 repair inh: 16.7%; RORgamma inh: inconclusive; B2AR arrestin: -0.3%

What do the screens show for `C[C@H]1CO1`?
Gal4-VP16 FLuc: -3.9%; RORgamma inh: -11.1%

Results for Cc1ccc(C(=O)Nc2nc3ccccc3n2CCN2CCCC2)cc1 ?
TSHR antag: -0.2; Gal4-VP16 FLuc: 7.08µM*; ELG1 repair inh: inconclusive; RORgamma inh: 2.51µM*; B2AR arrestin: -0.3%

Results for OC12ONC(c3ccccn3)C1N1CCC2CC1 (configuration not stated) ?
TSHR antag: 20.2; Gal4-VP16 FLuc: inconclusive; ELG1 repair inh: -0.1%; RORgamma inh: 40.3%; B2AR arrestin: 18.4µM*

Results for C=C1C2C[C@]3(C4CC5[C@@]6(C)CC[C@H](O)[C@@]5(C3CC2=O)C4[N+]([O-])(CC)C6)[C@@H]1O (some centres not stated) ?
Gal4-VP16 FLuc: -3.2%; RORgamma inh: -5.0%

How did S=c1[nH]nc(-c2ccco2)n1-c1cccc2ccccc12 do in these assays?
TSHR antag: -5.3; Gal4-VP16 FLuc: 12.6µM*; ELG1 repair inh: -7.8%; RORgamma inh: 7.94µM*; B2AR arrestin: -0.3%

How did Cn1ccc(NC(=O)CCl)n1 do in these assays?
TSHR antag: -27.7; Gal4-VP16 FLuc: 4.47µM*; ELG1 repair inh: -1.0%; RORgamma inh: 5.01µM*; B2AR arrestin: -0.5%

What do the screens show for `CNc1ccc2oc(C[C@@H]3OC4(CC[C@@H]3C)O[C@H](C(C)C(=O)c3ccc[nH]3)[C@H](C)C[C@H]4C)nc2c1C(=O)O` (some centres not stated)?
RORgamma inh: 1.78µM*

Results for CC(=O)C1=NOC(CNc2ncc(C(F)(F)F)cc2Cl)C1 (configuration not stated) ?
TSHR antag: -4.8; Gal4-VP16 FLuc: -1.8%; ELG1 repair inh: inconclusive; RORgamma inh: inconclusive; B2AR arrestin: -1.3%

What do the screens show for `O=C(N/N=C/c1cccnc1)c1ccc(NC(=O)C(c2ccccc2)c2ccccc2)cc1`?
TSHR antag: -6.2; Gal4-VP16 FLuc: 6.31µM*; ELG1 repair inh: inconclusive; RORgamma inh: -44.2%; B2AR arrestin: -0.7%

How did O=C(CCc1nnc(CCCCc2ccccc2)o1)N1CCCC(O)C1 (configuration not stated) do in these assays?
TSHR antag: 0.7; Gal4-VP16 FLuc: 12.7%; ELG1 repair inh: inconclusive; RORgamma inh: 6.8%; B2AR arrestin: -0.7%
